ELG1 genotoxic: induces genotoxicity in HEK293T cells with luciferase-tagged ELG1; HEK293T ELG1-luciferase reporter, luminescence, 16 h; Potency, µM (titrated, usually from 46 µM), for inactives: at the top dose activity change, positive = activation, hits mostly activators; 330,000 compounds, 1.3% hits; AID 504466; also: % of control where 0% means no effect; nearly all actives have a fitted effect of over 60% in size
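ELG1-luciferase HEK293T cells, 2,000/well; compound pinned in; 16 hr, 37 °C, 5% CO2; ONE-Glo, 30 min RT; luminescence on CCD imager.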
NPC1 prom act: activators of NPC1 promoter; 320,000 compounds, 2.4% hits; Huh7 NPC1 promoter luciferase reporter, 24 h; AID 485313; Potency, µM (highest dose often 9.22 µM), for inactives: top-dose activation, usual class: activators; also: % of control where 0% means no effect; nearly all actives have a fitted effect of over 60% in size
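Cells: Huh7 expressing luciferase under the NPC1 promoter, 1500/well. Seeded 2 h, compound added, incubated 24 h at 37 °C. Luciferase reagent, 10 min ambient, then luminescence.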
FLuc modulator: inhibits or activates purified firefly luciferase, miR-21 counter-screen. Potency, µM (top dose mostly 57.5 µM), without a hit: at the top dose activity change, negative = inhibition, most hits filed as inhibitors. AID 588342. P08659. purified FLuc, Km substrates, luminescence inhibition. 360,000 compounds, 6.9% hits;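 also: plate controls were vehicle for no effect and reference inhibitor for full effect; nearly all actives have a fitted effect of over 55% in size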
Target sequence (P08659 whole entry, looked up): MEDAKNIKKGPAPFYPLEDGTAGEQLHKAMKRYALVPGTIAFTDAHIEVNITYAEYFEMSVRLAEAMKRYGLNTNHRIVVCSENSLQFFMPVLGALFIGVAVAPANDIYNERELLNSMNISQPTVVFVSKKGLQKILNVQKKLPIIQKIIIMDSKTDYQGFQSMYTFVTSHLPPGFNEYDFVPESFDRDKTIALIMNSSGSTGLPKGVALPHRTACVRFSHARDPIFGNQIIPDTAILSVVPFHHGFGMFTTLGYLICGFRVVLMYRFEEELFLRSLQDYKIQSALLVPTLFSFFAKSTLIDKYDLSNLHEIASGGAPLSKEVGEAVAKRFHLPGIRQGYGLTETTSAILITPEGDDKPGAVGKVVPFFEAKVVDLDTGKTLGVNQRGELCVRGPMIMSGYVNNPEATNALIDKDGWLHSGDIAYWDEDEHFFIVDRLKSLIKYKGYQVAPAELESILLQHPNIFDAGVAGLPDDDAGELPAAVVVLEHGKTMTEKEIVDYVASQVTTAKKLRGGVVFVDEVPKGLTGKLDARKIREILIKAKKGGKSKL
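Purified P. pyralis luciferase (10nM final) with 10uM D-luciferin and 10uM ATP (Km levels) in 50mM Tris acetate pH 7.5, 10mM Mg acetate, 0.01% Tween-20, 0.05% BSA; qHTS 6-point titration, ~60 µM downward; luminescence read.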
uPA generation: blocks generation of uPA at the cell surface | cell surface uPA generation assay, qHTS | Potency, µM (highest dose often 38.3 µM), for inactives: top-dose activity change, negative = inhibition, usual class: inhibitors | AID 540303 | 330,000 compounds, 0.31% hits; active = well fitted inhibition curve with a large enough effect; inconclusive = small, poorly fitted or top-dose-only effect; inactive = no such curve, though single readings can be large or run the other way; tested in mouse RAW 264.7 cells; also: % is scaled to controls: 0 for no effect and ±100 for the full control effect; nearly all actives have a fitted effect of over 55% in size
SMN2 splice up: SMN2 splice variant enhancement. HEK293 SMN2-luciferase splicing reporter, luminescence, 30-36 h. Potency, µM (highest dose often 46.1 µM), for inactives: at the highest dose activity change, positive = activation, most hits filed as activators. 210,000 compounds, 2.8% hits. AID 1458; also: % of control where 0% means no effect; nearly all actives have a fitted effect of over 55% in size
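qHTS luciferase splicing reporter: luminescence rises when SMN2 exon 7 is included in transfected HEK293 cells. Compound exposure lasted 30-36 h at 37C, with 4.5 mM final sodium butyrate as control, followed by a ONE-Glo read.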
Rab9 prom act: activators of Rab9 promoter | Huh7 Rab9 promoter-luciferase reporter, luminescence, 24 h | Potency, µM (highest dose often 9.22 µM), inactives show at the top dose activation, negative = inhibition, usual class: activators | 320,000 compounds, 2.8% hits | AID 485297; also: % of control where 0% means no effect; nearly all actives have a fitted effect of over 60% in size
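Huh7 reporter line, Rab9 promoter upstream of luciferase. Compound exposure 24 h at 37 °C in reduced-serum medium with 10% FBS. Read-out: luminescence.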
The depositor's hits bear a star; ? = inconclusive; nt = no result shown; [ ] = another dose, or the depositor's remark. Shown are actives, neighbours in structure and some others; about 7.3% of the full set was active somewhere. Unless noted, calls follow the shape of the dose curve; as a rule, active = well fitted curve in the direction sought with a large enough effect; inconclusive = small, poorly fitted or top-dose-only effect, or another doubt; inactive = no such curve, though single readings can be large; an effect the other way counts as inactive or inconclusive. Potency is read from the fitted curve at half-maximal effect.

SMILES	ELG1 genotoxic	NPC1 prom act	FLuc modulator	uPA generation	SMN2 splice up	Rab9 prom act
Cc1ccc2c(CNC3CCCCC3)c(C(=O)O)n(Cc3ccc(F)cc3)c2c1	nt	nt	5.4%	nt	nt	nt
Oc1ccccc1-c1nc2c3ccccc3c3ccccc3c2[nH]1	-4.5%	?	?	-9.0%	nt	?
Cc1ccc(/C=N/NC(=O)Cc2ccc(O)cc2)s1	12.6%	15.2%	?	-8.0%	nt	5.7%
CCOC(=O)C(=O)N/N=C(/c1ccccc1)c1ccc(OC)cc1	0.4%	-1.3%	-2.6%	4.3%	nt	-2.3%
COc1cccc(C2=NN(S(C)(=O)=O)C(c3cccs3)C2)c1 (centres undefined)	15.3%	23.2%	?	-0.2%	nt	2.82µM*
CCOC(=O)C1CCN(C(=O)/C=C/c2ccccc2OC)CC1	0.5%	0.9%	-4.7%	1.4%	1.4%	-1.0%
CCOc1ccc(NC(=O)c2ccc(NC(=O)c3ccc(NC(N)=O)cc3)cc2)cc1	1.0%	nt	nt	1.1%	nt	nt
CCOc1cccc(/C=N/NC(=O)c2cc(C3CC3)[nH]n2)c1O	?	-43.0%	12µM*	?	nt	-37.2%
COc1ccc(-c2nnc(NC(=O)c3ccccc3[N+](=O)[O-])s2)c(OC)c1	?	2.4%	-2.8%	3.8%	nt	12.9%
COc1ccc2oc(C(=O)Nc3nc4ccccc4[nH]3)c(C)c2c1	?	0.355µM*	0.426µM*	3.55µM*	nt	0.316µM*
CN=C1NN=C(c2cc(C)n(-c3ccc(Cl)cc3)c2C)CS1	?	3.98µM*	4.78µM*	-5.9%	-7.3%	2.51µM*
CC(=O)N1N=C(c2cccc([N+](=O)[O-])c2)OC1c1ccccc1Cl (centres undefined)	-0.6%	0.9%	-8.2%	-2.7%	-1.8%	-0.5%
Cc1ccc(N=Cc2nc(-c3ccco3)oc2O)cc1	?	1.5%	4.26µM*	-18.1%	12.1%	7.8%
CCc1nnc(NC(=O)c2cc(C)oc2C)s1	17.5%	-1.4%	16.9µM*	-8.3%	nt	6.7%
COc1ccc(S(=O)(=O)Nc2cccc(-c3ccc(N4CCCCCC4)nn3)c2)cc1	nt	nt	6.75µM*	nt	nt	nt
O=C(COc1ccc(Cl)cc1)N/N=C/c1cccc2cccnc12	-0.9%	-0.7%	1.9%	-4.9%	nt	-2.2%
CCn1nc(C(=O)OCC(=O)c2cc(C)n(Cc3cccs3)c2C)c2ccccc2c1=O	18.4µM*	-0.5%	3.01µM*	-5.7%	?	-2.5%
COc1ccc(-c2cn3c(n2)CCC3)cc1	?	2.51µM*	13.5µM*	-4.3%	12.6µM*	1.58µM*
CCOc1ccc(Nc2nc(N)nc(CSC(=S)N3CCOCC3)n2)cc1	5.0%	2.82µM*	?	16.4%	nt	29.4%
Nc1nnc(-c2ccc(Cl)c(Cl)c2)s1	1.1%	2.2%	?	20.2%	3.3%	14.4%
CCn1cnc2cc(NCc3cccs3)ccc21	?	?	?	1.1%	?	26.1%
Cc1csc(N/N=C/c2ccccc2F)n1	?	11.6%	6.01µM*	1.8%	nt	3.5%
CCN(Cc1nc(-c2cccc(Cl)c2)no1)CC1CCCO1 (centres undefined)	5.8%	6.0%	?	-1.2%	nt	19.7%
O=C1CCCC=C1[C@@H](O)CCOC(c1ccccc1)(c1ccccc1)c1ccccc1	nt	nt	nt	nt	9.5%	nt
O=C(Nc1nnc(Cc2ccccc2)s1)c1ccccc1	?	3.16µM*	-17.8%	0.4%	nt	?
SMILES	ELG1 genotoxic	NPC1 prom act	FLuc modulator	uPA generation	SMN2 splice up	Rab9 prom act
O=C1CC(c2ccco2)CC(O)=C1C=Nc1ccc(Br)cc1 (centres undefined)	0.8%	-3.8%	-3.8%	1.2%	7.5%	-8.9%
Cc1ccnc(NC(=O)Nc2ccc(Br)cc2Cl)c1	?	1µM*	0.477µM*	2.8%	2.24µM*	0.631µM*
O=C(Nc1ccon1)c1cc2c(s1)CCCCCC2	4.47µM*	3.16µM*	6.01µM*	nt	12.6µM*	3.55µM*
COc1ccccc1NC(=O)Nc1ccc2c(c1)nc(C)n2C	?	0.631µM*	1.51µM*	-14.2%	12.6µM*	0.562µM*
Cc1ccc(-n2ncc3c(N(C)C)ncnc32)cc1Cl	nt	nt	0.757µM*	nt	nt	nt
O=C(CCl)Nc1ccc(S(=O)(=O)NC2=NCCCCC2)cc1	-13.7%	nt	nt	-0.1%	nt	nt
Cc1nnc(SCC(=O)Nc2ccc3[nH]c(=O)[nH]c3c2)s1	0.5%	-2.0%	4.1%	-2.9%	nt	-11.9%
CC(=O)Nc1ccc(NC(=O)c2ncoc2-c2ccco2)cc1	nt	nt	19µM*	nt	nt	nt
CCOC(=O)N1CCN(C(=O)CNC(=O)c2nn(-c3ccc(OC)cc3)c(=O)c3ccccc23)CC1	0.1%	6.1%	3.79µM*	-7.6%	25.5%	?
Fc1ccc(-c2nc3c(Cl)cc(C(F)(F)F)cn3c2Cl)cc1	16.4µM*	-0.5%	?	4.8%	17.8µM*	0.1%
CC1CCN(CCc2nc3cc(NC(=O)Nc4ccccc4)ccc3n2C)CC1	?	?	16.9µM*	-1.9%	22.6%	?
O=C(CNCc1ccc(Cl)cc1)Nc1ccc2c(c1)OCCO2	-0.6%	17.1%	-15.8%	5.3%	9.6%	1.8%
CC(C)c1ccc(C(=O)NC2=NCCS2)cc1	1.64µM*	0.562µM*	1.9µM*	?	2µM*	0.398µM*
O=C(NN=C1CCCCCC1)c1cc(-c2ccccc2)nc2ccccc12	2.1%	-9.4%	16.9µM*	-9.7%	12.6%	-4.3%
CC1CCN(C(=O)Cn2c(=O)n(CCCCCC(=O)NCc3ccccc3Cl)c(=O)c3sccc32)CC1	nt	nt	-0.9%	nt	2.8%	nt
CCOC(=O)C1=C(CNCc2ccccc2)NC(=O)NC1c1ccc(C)cc1 (centres undefined)	nt	nt	-8.1%	nt	-3.7%	nt
CNCc1ccccc1Sc1cc(O)ccc1O	7.1%	7.4%	9.53µM*	-14.2%	-14.2%	-1.1%
Cc1cc2c(=O)oc(-c3ccc(Br)cc3)nc2s1	?	26.9%	1.9µM*	1.2%	nt	21.5%
NC(=O)c1ccccc1-c1noc(-c2ccccc2F)n1	nt	?	16.9µM*	nt	nt	?
Cc1cc(C(=O)Nc2ncn[nH]2)ccc1[N+](=O)[O-]	0.6%	0.3%	-0.5%	9.2%	2.2%	2.1%
COc1ccc(C(=O)Nc2ccc(-c3nnn(CC(=O)N4CCN(C(=O)c5ccco5)CC4)n3)cc2)cc1	-7.1%	1.5%	13.5µM*	-9.7%	-13.2%	1.4%
COc1ccc(OC)c(CNC(=O)c2ccc3nc(C(C)C)oc3c2)c1	nt	nt	-7.3%	nt	nt	nt
CCN(CC)c1ccc(C(=O)Nc2ccccc2)cc1[N+](=O)[O-]	0.2%	?	12µM*	3.9%	11.2µM*	?
CCN(CC)C(=O)c1c(-c2ccccc2)c(-c2ccccc2)nn(CC)c1=O	nt	nt	1.8%	nt	?	nt
O=C(COC(=O)c1ccc(OC(F)(F)F)cc1)NCCN1C(=O)CSC1=O	1.8%	-9.7%	7.3%	-10.7%	nt	0.8%
COC(=O)c1cn(C(=O)c2cccc(C)c2)c2ccccc12	0.3%	0.0%	-6.4%	2.8%	8.0%	-5.0%
